TRPML1 blocker = blocks the human TRPML1 channel; activity change, negative = inhibition, % (concentration not given with the values); Q9GZU1; 390,000 tested, 0.02% active; TRPML1-inducible cells, Ca2+ dye fluorescence, FDSS; active compounds read low; inhibition of EC80 agonist-evoked calcium signal; AID 624415; in the data active means activity change below about -50%; inconclusive means between about -30% and that limit;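 further: stimulus is agonist 54-4 at its EC80 concentration; on the % scale 0 is the no-effect control and ±100 the full control effect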
Target sequence (Q9GZU1 whole entry, looked up): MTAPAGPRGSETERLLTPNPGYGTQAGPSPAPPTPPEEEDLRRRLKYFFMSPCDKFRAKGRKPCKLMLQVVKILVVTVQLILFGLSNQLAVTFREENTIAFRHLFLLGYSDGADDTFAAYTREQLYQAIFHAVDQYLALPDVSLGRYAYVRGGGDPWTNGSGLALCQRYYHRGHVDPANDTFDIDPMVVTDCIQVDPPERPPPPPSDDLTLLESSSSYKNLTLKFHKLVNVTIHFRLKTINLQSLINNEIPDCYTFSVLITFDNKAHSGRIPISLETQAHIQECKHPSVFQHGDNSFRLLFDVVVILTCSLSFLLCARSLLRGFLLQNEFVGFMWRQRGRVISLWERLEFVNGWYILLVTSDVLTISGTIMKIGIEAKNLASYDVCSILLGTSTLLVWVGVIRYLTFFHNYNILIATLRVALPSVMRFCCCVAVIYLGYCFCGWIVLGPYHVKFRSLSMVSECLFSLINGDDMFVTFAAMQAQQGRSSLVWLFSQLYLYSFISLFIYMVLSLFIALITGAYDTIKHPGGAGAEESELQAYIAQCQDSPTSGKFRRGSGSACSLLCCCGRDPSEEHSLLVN
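Tet-induced TRPML1-DL cells loaded with Ca8 no-wash calcium dye were read kinetically on FDSS. Compound addition was followed by EC80 agonist 54-4 (4 uM final); inhibition was read over 110 s.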
TRHR agonist-1 = agonists of human TRH receptor; P34981; TRHR cells, calcium flux fluo-8, FDSS agonist mode; activation, % at 2 µM; 360,000 tested, 0.18% active; in the data active means activation above about 30%; further: 0% is about no effect
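Fluo-8-loaded TRHR cells; 10 s baseline, compound added, kinetic Ca2+ fluorescence read 1/s, agonist mode.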
TRPML1 ag = activates the human TRPML1 channel. TRPML1-expressing cells, Ca2+ dye fluorescence, FDSS. activation, % (no concentration beside the values). 410,000 tested, 0.12% active. AID 624414; in the data active means activation above about 50%; inconclusive means mostly about 30% to 49%; further: 0% is about no effect
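Tetracycline-induced TRPML1-DL cells are seeded and incubated overnight before loading with a no-wash Ca2+ dye and quencher. Agonist activity is taken from the 110 s fluorescence read following compound pin-transfer on an FDSS, before EC80 54-4 challenge.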
TRHR enhancer-1 = allosterically enhances the human TRH receptor | AID 493056 | TRHR cells, fluo-8 calcium fluorescence, EC20 TRH enhancement | 360,000 tested, 0.66% active | enhancement, % at 2 µM | P34981; in the data active means enhancement above about 30%; further: 0% is about no effect
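Enhancer read-out: after compound pinning and an initial kinetic agonist-mode read, an EC20 of TRH (10 nM final) was injected and fluo-8 calcium signal (Ex 480/Em 530) followed at 1 s/cycle for 100 cycles in TRHR-expressing cells.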
TRHR enhancer-2 = human TRH receptor allosteric enhancement confirmation; AID 493076; TRH receptor cell assay, enhancer confirmation qHTS; shares compounds with TRHR enhancer-1; 970 tested, under 10 active; activity change, negative = inhibition, % at 46.1 µM;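 further: compound effect scored on response to added TRH at EC20 of 10 nM; 0% is about no effect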
TRHR agonist-2 = confirmation of human TRH receptor agonists; shares compounds with TRHR enhancer-1; TRHR-expressing cells, agonist activation read-out; Potency, µM (series often up to 46.1 µM), for the others: at the top dose activation, actives largely listed as activators; 970 tested, 8% active; further: potency means the concentration at half of the fitted maximal effect; 0% is about no effect; nearly all actives have a fitted effect of over 75% in size
Starred values were filed as active, the others as inactive; ? = inconclusive; nt = no result shown. In the library only some 0.81% were active in any assay of this set; here they are far more common. Unless noted, the call rests on the fitted dose curve; in most records, active means well fitted curve in the direction sought with a large enough effect; inconclusive means small, poorly fitted or top-dose-only effect, or another doubt; inactive means no such curve, though single readings can be large; an effect the other way counts as inactive or inconclusive.

SMILES | TRPML1 blocker | TRHR agonist-1 | TRPML1 ag | TRHR enhancer-1 | TRHR enhancer-2 | TRHR agonist-2
O=C(CN1CCN(c2ccccc2F)CC1)c1ccc(O)cc1O | 13 | 0 | 1 | 94* | -7 | -1%
COc1cc([N+](=O)[O-])c2nccnc2c1 | -4 | 0 | 0 | 44* | 13 | 1%
O=C(NCc1cccs1)c1cccnc1C(=O)O | 3 | 51* | 0 | 7 | -2 | -1%
CCCCOc1ccc(OCCSc2nc3ccccc3n2CC(=O)O)cc1 | nt | 0 | nt | 56* | 4 | -1%
CCOc1cc(/C=C2/SC(=S)N(CC3CCCO3)C2=O)ccc1O (stereo not given) | -4 | 43* | 0 | 5 | ? | 16µM*
COc1ccc(N2CCN(CC(=O)N3c4ccccc4CC3C)CC2)cc1 (stereo not given) | -9 | 0 | 1 | 41* | ? | 1%
COc1ccc(CNCC(O)COc2ccc(C)cc2[N+](=O)[O-])cc1 (stereo not given) | 26 | 34* | 2 | 2 | 4 | 2%
COc1cccc(/C=C/c2nc3ccccc3nc2/C=C/c2cccc(OC)c2OC)c1OC | nt | nt | 1 | nt | nt | nt
Cc1cccc(OCC(=O)Nc2cc(-c3nc4cc(Cl)ccc4o3)ccc2C)c1 | nt | nt | 0 | nt | nt | nt
CCCc1cc(C(=O)N2CCCC(C(=O)c3cccc4ccccc34)C2)n(C)n1 (stereo not given) | -1 | -1 | 3 | 46* | -9 | 1%
Cc1ccc(C(=O)CN2C(=O)NC3(CCc4ccccc43)C2=O)s1 (stereo not given) | 11 | -1 | 1 | 58* | -2 | -1%
Cc1ccc(C(=O)NCc2ccncc2)cc1S(=O)(=O)N1CCOCC1 | -14 | 0 | 0 | 44* | -8 | 1%
COc1ccc(Cn2c(O)c(C=Nc3ccc(OC)cc3)c3ccccc3c2=O)cc1 | 23 | 1 | 2 | -4 | nt | nt
CC(C)(C)n1ncc2c(=O)n(Cc3cccc(Cl)c3Cl)cnc21 | 4 | nt | 2 | nt | nt | nt
O=C(CCn1c(=O)sc2ccccc21)Nc1ccon1 | 6 | 0 | 0 | 43* | -2 | 1%
O=C(NCc1ccccn1)c1n[nH]c(=O)c2ccccc12 | -1 | 0 | 0 | 16 | nt | nt
O=Cc1ccc(/C=C2\C=Cc3ccccc32)cc1 | nt | nt | 0 | nt | nt | nt
O=C(Nc1nnc(-c2ccccc2Cl)o1)c1ccco1 | -18 | 0 | 4 | -1 | nt | nt
CC(C)c1ccc(C(=O)C[N+]2(C)CCOCC2)cc1 | nt | nt | 0 | nt | nt | nt
CN(CC(=O)NCc1ccc2c(c1)OCO2)S(=O)(=O)c1ccc(F)cc1 | -8 | 0 | 0 | 43* | 8 | -1%
COc1ccc(S(=O)(=O)Cc2ccc(C(=O)N3CCC(C(N)=O)CC3)o2)cc1 | -1 | -1 | 0 | -1 | nt | nt
COc1ccc(N2C(=O)c3cccc4c(N(C)CCO)ccc(c34)C2=O)cc1 | 3 | 35* | ? | -10 | -5 | 21µM*
CCOc1cc2c(cc1C=O)OC(C)C2 (stereo not given) | 27 | 0 | 0 | 8 | nt | nt
C#CCNC(=O)C[C@@H]1C[C@@]2(C(=O)OCC)CCCC=C2N(Cc2ccc3c(c2)OCO3)C1=O | nt | nt | 63* | nt | nt | nt
NC1=NC(=O)/C(=C\c2ccc(-c3ccccc3[N+](=O)[O-])o2)S1 | nt | nt | 0 | nt | nt | nt
SMILES | TRPML1 blocker | TRHR agonist-1 | TRPML1 ag | TRHR enhancer-1 | TRHR enhancer-2 | TRHR agonist-2
O=C(CN1CCOCC1)Nc1cc(C(F)(F)F)ccc1Cl | -7 | -2 | -1 | -2 | nt | nt
Cc1ccc(NC(=O)C2CSC3(C)CCC(=O)N23)cc1S(=O)(=O)N1CCOCC1 (stereo not given) | 3 | 0 | 0 | 9 | nt | nt
CC1(C)Oc2ccc(C(=O)NC3CCCCC3)cc2N(CC#N)C1=O | -1 | 0 | 0 | 46* | 1 | 7%
CCOC(=O)CN1C(=O)S/C(=C/C=C/c2ccc(N(C)C)cc2)C1=O | -2 | 32* | ? | -6 | -1 | ?
O=C(NCCc1ccc(Cl)cc1)c1cc(=O)[nH]c2ccccc12 | 25 | -1 | 0 | 43* | ? | 2%
Cc1ccc(S(=O)(=O)N2CCN(c3nc(-n4c(=O)[nH]c5ccccc54)nc4ccccc34)CC2)cc1 | nt | nt | 0 | nt | nt | nt
O=C(O)c1ccc2c(ccc3nn(-c4ccc(/C=C/c5ccc(-n6nc7ccc8cc(C(=O)O)ccc8c7n6)cc5[S+](=O)([O-])[O-])c([S+](=O)([O-])[O-])c4)nc32)c1 | nt | nt | 0 | nt | nt | nt

Bioassay records (PubChem)
